Source: article PMC5700166

target: T1, GST-Nv-NF-kB (Ser allele) (Nematostella vectensis, UniProt A7UNT2 2-411); test: protein-binding microarray (PBM); PBM: ~300 nM protein, 6 mM HEPES pH 7.8, 80 mM KCl, 0.5 mM EDTA, 0.5 mM EGTA, 6% glycerol, 35 ng/ul poly-dIdC, 1% milk, 1 h, room temperature; Ap Aiptasia and Nv Nematostella (sea anemones) / Co Capsaspora / Aq Amphimedon (sponge) / Dm Drosophila / Hu human; RHD is the Rel homology domain; high values mean tight binding; conditions: dsDNA, one strand shown
T1 sequence: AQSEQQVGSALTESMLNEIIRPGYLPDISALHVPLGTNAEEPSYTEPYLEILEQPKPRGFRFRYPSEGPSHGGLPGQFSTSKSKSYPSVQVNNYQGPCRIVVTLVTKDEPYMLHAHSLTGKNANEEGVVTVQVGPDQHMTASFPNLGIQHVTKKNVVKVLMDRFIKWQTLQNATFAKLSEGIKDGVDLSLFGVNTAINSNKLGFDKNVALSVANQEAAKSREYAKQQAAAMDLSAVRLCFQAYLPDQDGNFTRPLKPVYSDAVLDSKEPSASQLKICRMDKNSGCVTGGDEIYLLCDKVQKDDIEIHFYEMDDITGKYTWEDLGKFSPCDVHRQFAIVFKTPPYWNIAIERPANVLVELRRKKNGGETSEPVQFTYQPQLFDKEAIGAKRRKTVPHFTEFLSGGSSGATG

Sequence | binding signal [z-score]
CCGATTAACATCACCGAACCCCCTGATGTTAATCGGGTCTTGATTCGCTTGACGCTGCTG | 5.24
CCGATTAACATCAGGAAATACCCTGATGTTAATCGGGTCTTGATTCGCTTGACGCTGCTG | 6.46
CCGATTAACATCAGCTCCCCCCCTGATGTTAATCGGGTCTTGATTCGCTTGACGCTGCTG | 3.44
CCGATTAACATCAAACCCCCCCCTGATGTTAATCGGGTCTTGATTCGCTTGACGCTGCTG | 5.04
CCGATTAACATCAGGGGGGAGACTGATGTTAATCGGGTCTTGATTCGCTTGACGCTGCTG | 5.69
CCGATTAACATCAGGGCTCCCCCTGATGTTAATCGGGTCTTGATTCGCTTGACGCTGCTG | 5.09
CCGATTAACATCAGGAGTCCCCCTGATGTTAATCGGGTCTTGATTCGCTTGACGCTGCTG | 5.14
CCGATTAACATCAAACTCCCCCGTGATGTTAATCGGGTCTTGATTCGCTTGACGCTGCTG | 6.52
CCGATTAACATCACGGGGGGGGCTGATGTTAATCGGGTCTTGATTCGCTTGACGCTGCTG | 2.3
CCGATTAACATCAGCCCCCCCCATGATGTTAATCGGGTCTTGATTCGCTTGACGCTGCTG | 2.7
CCGATTAACATCAGGGAAATTAATGATGTTAATCGGGTCTTGATTCGCTTGACGCTGCTG | 6.52
CCGATTAACATCAAAATCACCCCTGATGTTAATCGGGTCTTGATTCGCTTGACGCTGCTG | 3.66
CCGATTAACATCAGGAGATCCCCTGATGTTAATCGGGTCTTGATTCGCTTGACGCTGCTG | 6.55
CCGATTAACATCAATCCCCCCCCTGATGTTAATCGGGTCTTGATTCGCTTGACGCTGCTG | 6.45
CCGATTAACATCAGGGGGTTGCATGATGTTAATCGGGTCTTGATTCGCTTGACGCTGCTG | 4.66
CCGATTAACATCAGAAAGTTCCCTGATGTTAATCGGGTCTTGATTCGCTTGACGCTGCTG | 3.65
CCGATTAACATCAGAAAATCACCTGATGTTAATCGGGTCTTGATTCGCTTGACGCTGCTG | 4.87
CCGATTAACATCAAACCTTCCCCTGATGTTAATCGGGTCTTGATTCGCTTGACGCTGCTG | 5.79
CCGATTAACATCAATCCACCCCCTGATGTTAATCGGGTCTTGATTCGCTTGACGCTGCTG | 3.94
CCGATTAACATCACGGAATTCCCTGATGTTAATCGGGTCTTGATTCGCTTGACGCTGCTG | 6.06

Sequence | binding signal [z-score]
CCGATTAACATCAGGGGGGGAACTGATGTTAATCGGGTCTTGATTCGCTTGACGCTGCTG | 6.12
CCGATTAACATCAGTGTCCCGTTTGATGTTAATCGGGTCTTGATTCGCTTGACGCTGCTG | 1.48
CCGATTAACATCAGGGATGCCCCTGATGTTAATCGGGTCTTGATTCGCTTGACGCTGCTG | 4.08
CCGATTAACATCAGGGGGAGGGATGATGTTAATCGGGTCTTGATTCGCTTGACGCTGCTG | 4.98
CCGATTAACATCAGGGGGGTTACTGATGTTAATCGGGTCTTGATTCGCTTGACGCTGCTG | 4.18
CCGATTAACATCAGAAACTTCCCTGATGTTAATCGGGTCTTGATTCGCTTGACGCTGCTG | 4.61
CCGATTAACATCAAAAACCACCCTGATGTTAATCGGGTCTTGATTCGCTTGACGCTGCTG | 4.22
CCGATTAACATCAGATAACCCCCTGATGTTAATCGGGTCTTGATTCGCTTGACGCTGCTG | 5.95
CCGATTAACATCAAAAAATCACCTGATGTTAATCGGGTCTTGATTCGCTTGACGCTGCTG | 5.57
CCGATTAACATCATCTCCCCCCATGATGTTAATCGGGTCTTGATTCGCTTGACGCTGCTG | 3.69
CCGATTAACATCAGTACCGCGAATGATGTTAATCGGGTCTTGATTCGCTTGACGCTGCTG | 1.29
CCGATTAACATCACCCCGCCCCCTGATGTTAATCGGGTCTTGATTCGCTTGACGCTGCTG | 3.65
CCGATTAACATCAGGGGGTTAAATGATGTTAATCGGGTCTTGATTCGCTTGACGCTGCTG | 4.45
CCGATTAACATCAAATTGGGAAATGATGTTAATCGGGTCTTGATTCGCTTGACGCTGCTG | 2.19
CCGATTAACATCAAAATGCCCCCTGATGTTAATCGGGTCTTGATTCGCTTGACGCTGCTG | 4.81
CCGATTAACATCAGGGATTTTTATGATGTTAATCGGGTCTTGATTCGCTTGACGCTGCTG | 5.24
CCGATTAACATCAAAACACCCCTTGATGTTAATCGGGTCTTGATTCGCTTGACGCTGCTG | 2.64
CCGATTAACATCAGGGGACCCCCTGATGTTAATCGGGTCTTGATTCGCTTGACGCTGCTG | 5.69
CCGATTAACATCACGAAAACCCCTGATGTTAATCGGGTCTTGATTCGCTTGACGCTGCTG | 5.71
CCGATTAACATCACGGAAAAACCTGATGTTAATCGGGTCTTGATTCGCTTGACGCTGCTG | 1.31
